Assay results taken from PubChem BioAssay AID1159580 (chemical genetic matrix, 2015).
“And” between values parts separate entries of the source, which are not always exact repeats. Identical values can stand only once. Among all 5,500 compounds or so, about 2,000 (36%) were called active. Inconclusive results (about 18%) are left out. No stated cut-off is given here; in the data, active means normalized growth mostly below about 0.91 (no sharp cut-off); inconclusive means no clear call, values can overlap the other calls; inactive means mostly above about 0.92. Some of the results follow.

Experiment: chemical genetic growth profiling, strain panel (AID 1159580);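 further: tested at 20 µM; growth read once vehicle control cultures reached saturation at 30 °C; 1 = growth at the plate median or of vehicle wells; lower values mean less growth of the strain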
Settings: S. cerevisiae deletion strains, growth OD

Measured: normalized growth

CCNc1nc(Cl)nc(NC(C)C)n1
inactive: locus YAL013W, strain DEP1, hits give low values 1.01 | locus YAL021C, strain ccr4, hits give low values 0.995 | locus YAL026C, strain drs2, hits give low values 1.01 | locus YAL030W, strain snc1, hits give low values 0.999 | locus YBL061C, strain skt5, hits give low values 1.01 | locus YBR009C, strain hhf1, hits give low values 0.99 | locus YBR021W, strain FUR4, hits give low values 1.02 | locus YBR023C, strain chs3, hits give low values 0.998 | locus YBR171W, strain sec66, hits give low values 0.995 | locus YBR229C, strain ROT2, hits give low values 1.01 | locus YBR231C, strain swc5, hits give low values 1.01 | locus YBR279W, strain paf1, hits give low values 0.998 | locus YCL011C, strain gbp2, hits give low values 0.993 | locus YCL016C, strain dcc1, hits give low values 0.995 | locus YCL029C, strain bik1, hits give low values 1.02 | locus YCL061C, strain MRC1, hits give low values 0.99 | locus YCL069W, strain vba3, hits give low values 0.997 | locus YCR088W, strain abp1, hits give low values 1 | locus YDL005C, strain med2, hits give low values 0.999 | locus YDL035C, strain GPR1, hits give low values 1.01 | locus YDL040C, strain nat1, hits give low values 1 | locus YDL074C, strain BRE1, hits give low values 1.01 | locus YDL101C, strain DUN1, hits give low values 1.03 | locus YDL134C, strain PPH21, hits give low values 1.02 | locus YDL185W, strain tfp1, hits give low values 1.02 | locus YDL192W, strain arf1, hits give low values 1.02 | locus YDR001C, strain nth1, hits give low values 0.992 | locus YDR069C, strain doa4, hits give low values 1.01 | locus YDR101C, strain arx1, hits give low values 1.02 | locus YDR137W, strain rgp1, hits give low values 0.999 | locus YDR150W, strain NUM1, hits give low values 1.02 | locus YDR159W, strain sac3, hits give low values 1.01 | locus YDR162C, strain NBP2, hits give low values 1.04 | locus YDR195W, strain ref2 0.987 | locus YDR297W, strain sur2, hits give low values 1 | locus YDR318W, strain mcm21, hits give low values 1.03 | locus YDR334W, strain swr1, hits give low values 0.999 | locus YDR335W, strain msn5, hits give low values 1.01 | locus YDR388W, hits give low values 1.01 | locus YDR392W, strain spt3, hits give low values 1.01 | locus YDR502C, strain sam2, hits give low values 1.02 | locus YEL003W, strain gim4, hits give low values 0.994 | locus YEL037C, strain rad23, hits give low values 1.01 | locus YEL061C, strain CIN8 (second series), hits give low values 1.01 | locus YEL061C, strain CIN8, hits give low values 1.01 | locus YER015W, strain faa2, hits give low values 1 | locus YER016W, strain bim1, hits give low values 0.997 | locus YER110C, hits give low values 1.02 | locus YER111C, strain swi4, hits give low values 1 | locus YER155C, strain BEM2 (second series), hits give low values 0.993 | locus YER155C, strain BEM2, hits give low values 1 | locus YER167W, strain BCK2, hits give low values 1.02 | locus YFR010W, strain ubp6, hits give low values 1.01 | locus YGL078C, strain dbp3, hits give low values 1.02 | locus YGL086W, strain mad1, hits give low values 1.01 | locus YGL167C, strain pmr1, hits give low values 0.994 | locus YGL173C, strain kem1, hits give low values 1.01 | locus YGL227W, strain vid30, hits give low values 0.999 | locus YGL240W, strain doc1, hits give low values 0.98 | locus YGL248W, strain PDE1, hits give low values 1.01 | locus YGL253W, strain hxk2, hits give low values 1 | locus YGR078C, strain PAC10, hits give low values 1.02 | locus YGR135W, strain pre9, hits give low values 1.01 | locus YGR229C, strain SMI1, hits give low values 1.02 | locus YGR252W, strain gcn5, hits give low values 1 | locus YHR013C, strain ard1, hits give low values 1.01 | locus YHR027C, strain rpn1, hits give low values 1 | locus YHR030C, strain SLT2, hits give low values 1.03 and 0.992 | locus YHR079C, strain IRE1 (second series), hits give low values 1.02 | locus YHR079C, strain IRE1, hits give low values 0.99 | locus YHR094C, strain hxt1, hits give low values 1.02 | locus YHR129C, strain ARP1, hits give low values 1.01 | locus YHR142W, strain chs7, hits give low values 0.972 | locus YHR200W, strain rpn10, hits give low values 1.02 | locus YIL066C, strain RNR3, hits give low values 0.944 | locus YIL073C, strain SPO22, hits give low values 1.04 | locus YIL125W, strain kgd1, hits give low values 1.02 | locus YIR030C, strain dcg1, hits give low values 1.03 | locus YJL092W, strain hpr5, hits give low values 0.998 | locus YJL095W, strain BCK1 (second series), hits give low values 1 | locus YJL095W, strain BCK1, hits give low values 1 and 0.985 | locus YJL115W, strain asf1, hits give low values 1.01 | locus YJL129C, strain trk1, hits give low values 0.982 | locus YJL134W, strain LCB3, hits give low values 1.03 | locus YJL154C, strain vps35, hits give low values 0.996 | locus YJL164C, strain tpk1, hits give low values 0.998 | locus YJL166W, strain qcr8, hits give low values 0.993 | locus YJL168C, strain set2, hits give low values 1.02 | locus YJL187C, strain SWE1 (second series), hits give low values 1.02 | locus YJR043C, strain POL32, hits give low values 1.02 | locus YJR066W, strain TOR1, hits give low values 0.959
